Source: PubChem BioAssay AID1776 (NMMLSC, 2009)
Screen size: about 190,000 compounds; about 490 (0.26%) were called active. The sample as a whole holds a higher share of actives than the screen did. Values without a mark were called inactive. Rule as the data show it: active = fluorescence above about 89; inactive = the rest.

Test: green autofluorescence of compounds with GSH beads – biophysical, 488/530 nm, flow cytometry, artefact control, profiling panel (AID 1776);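 also: glutathione beads carrying GST-tagged Bcl family fusion proteins plus one bare bead set; values are compound well signal with DMSO vehicle wells as background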
Conditions: compound fluorescence 488/530 nm, at 10 µM, active compounds read high

| SMILES | fluorescence (KMESF) |
| --- | --- |
| Cc1cccc(N2Cc3ccccc3C2=NC(=O)c2ccc(Cl)nc2)c1 | 8 |
| Cc1ccc(C(=O)O)cc1NC(=O)c1ccc(Cn2nc(C)c(Cl)c2C)o1 | 15 |
| COc1cc([C@H](Cc2ccccc2)NC(C)=O)oc(=O)c1 | 18 |
| COc1ccc(CN2C(=O)CC(Cc3ccc(C)cc3)C2=O)cc1OC (configuration not stated) | 10 |
| COc1cccc(Cn2cnc3c([N+](=O)[O-])c(C)c(C)cc32)c1 | 19 |
| COc1cc(-c2nnn(CC(=O)NCc3ccccc3)n2)cc(OC)c1OC | 13 |
| O=C(Cc1ccc(-c2ccccc2)cc1)NC(c1ccccc1)c1ccccc1 | 10 |
| O=C(CN1CCN(c2ccc(Cl)cc2)CC1)NCc1cccs1 | 18 |
| Cc1c(Cl)cccc1NC(=O)CC1SC(=NCC2CCCO2)NC1=O (configuration not stated) | 20 |
| CCOC(=O)CSc1nccc(N(C)C)c1C#N | 281 (active) |
| CC1CN(C(=O)CN2C(=O)NC(C)(c3ccccc3)C2=O)CC(C)O1 (configuration not stated) | 263 (active) |
| O=C(CSc1ccc([N+](=O)[O-])cn1)Nc1ccc(N2CCOCC2)cc1 | 16 |
| Cc1cc(NC(=O)CN2C(=O)NC(CCc3ccccc3)C2=O)no1 (configuration not stated) | 13 |
| COC(=O)C1=C(C)N(C)C(C)=C(C(=O)OC)C1c1cccc(Br)c1 | 266 (active) |
| Cc1ccc(C(C(=O)NCc2ccco2)N(CC2CCCO2)C(=O)Cn2nnc3ccccc32)cc1 (configuration not stated) | 37 |
| Cc1ccc(Cl)cc1NC(=O)COC(=O)C1CCCCC1 | 249 (active) |
| OCCC1CN(Cc2ccccc2-c2ccco2)CCN1Cc1ccsc1 (configuration not stated) | 17 |
| CCOc1cc(/C=N/NC(=O)OC)ccc1OCCSc1ccc(Cl)cc1 | 13 |
| Cn1nccc1CNC(=O)c1ccnn1C | 9 |
| O=C(COC(=O)C1CCCCC1)Nc1ccc([N+](=O)[O-])cc1 | 25 |
| COC(=O)c1ccc(-c2noc(CN(Cc3ccccn3)CC3CCCO3)n2)cc1 (configuration not stated) | 18 |

| SMILES | fluorescence (KMESF) |
| --- | --- |
| O=C(c1cnn(-c2ccc(Cl)cc2)c1)c1ccccc1O | 11 |
| Cc1ccc(S(=O)(=O)NCCC(c2ccccc2)c2ccccc2)cc1C(=O)O | 12 |
| OCC(CO)(CO)NCc1ccc(-c2ccccc2)cc1 | 236 (active) |
| COC(=O)CC1=NN(c2nc(C)cc(C)n2)C(=O)C1 | 14 |
| CCCCN(C(=O)/C=C/c1ccco1)c1c(N)n(CC(C)C)c(=O)[nH]c1=O | 9 |
| CCN1C(=O)/C(=c2\s/c(=C3\Sc4ccccc4N3C)c(=O)n2C)N(C)C1=S | 15 |
| Cc1ccc2c(Cl)c(C(=O)Nc3nn[nH]n3)sc2c1 | 15 |
| O=c1c2c(nc3n1CCCCC3)sc1c(O)cccc12 | 8 |
| O=C(O)Cc1ccc(-c2ccccc2)cc1 | 21 |
| O=c1c([N+](=O)[O-])cccn1Cc1ccc(F)cc1Cl | 14 |
| COc1cc(NC(=O)c2ccccc2NS(=O)(=O)c2ccc(Cl)s2)cc(OC)c1 | 9 |
| COc1ccc(/C=C2/SC(=O)N(CCCCCC(=O)Nc3ccccc3C(=O)O)C2=S)cc1 | 9 |
| CCN(Cc1ccccc1)C(=O)CN1C(=S)NC(C)(C)CC1C (configuration not stated) | 20 |
| CCC1C=C(c2ccccc2)C=CN=C1N(CC)CC (configuration not stated) | 5 |
| Cc1ccc(CN2CCC(N3CCC(C(=O)NCC4CCCO4)CC3)CC2)o1 (configuration not stated) | 22 |
| CC[C@H]1OC(=O)[C@H](C)[C@@H](O[C@H]2C[C@@](C)(OC)[C@@H](O)[C@H](C)O2)[C@H](C)[C@@H](O[C@@H]2O[C@H](C)C[C@H](N(C)C)[C@H]2O)[C@](C)(O)C[C@@H](C)[C@@H]2N[C@@H](COCCOC)O[C@H]([C@H]2C)[C@]1(C)O | 22 |
| Cc1ccnc2nc(C(=O)Nc3nnc(-c4ccccc4)o3)nn12 | 14 |
| CCOC(=O)Cc1csc(NC(=O)C(C)(C)C)n1 | 28 |
| CCOC(=O)C1=C(C)NC(=O)NC1c1ccccc1 (configuration not stated) | 17 |
| Cc1nccc(-c2ccc(-n3c(C)ccc3C)cc2)n1 | 9 |
| O=C(CC12CC3CC(CC(C3)C1)C2)NCc1ccco1 | 15 |

| SMILES | fluorescence (KMESF) |
| --- | --- |
| COc1cccc(NC(=O)COC(=O)CCOc2ccccc2OC)c1 | 10 |
| CCc1ccc2ncc(C(=O)c3ccccc3)c(N3CCOCC3)c2c1 | 15 |
| CCCCNC(=O)CSc1nc2ccc(NC(=O)CSc3nnc(N)s3)cc2s1 | 17 |
| CCOC(=O)C1=C(C)NC(C)=C(C(=O)OCC)C1c1ccccn1 | 252 (active) |
| O=C(c1ccc(OC2CCN(C(=O)c3cccnc3)CC2)cc1)N1CCCCCC1 | 11 |
| NC(=O)c1ccc(N2CCOCC2)nc1 | 10 |
| CN1CCN(C(=O)N2c3ccccc3CCc3ccccc32)CC1 | 13 |
| CCC(=O)N1CCC(C(N)=O)(N2CCCCC2)CC1 | 12 |
| CCOC(=O)CSc1ccccn1 | 16 |
| O=S(=O)(Nc1ccccc1N1CCOCC1)c1ccc(Cl)s1 | 266 (active) |
| COc1ccccc1OCCC(=O)OCC(=O)NCc1ccccc1 | 16 |
| O=S(=O)(Nc1cc(S(=O)(=O)N2CCOCC2)ccc1N1CCCC1)c1cccs1 | 19 |
| COc1ccc(/C=N/OCC(=O)N(Cc2ccccc2)c2ccccc2C(=O)O)cc1 | 6 |
| CCc1nnc(NC(=O)c2cccs2)s1 | 15 |
| Cc1ccc(-c2cc(C(=O)N/N=C/C=C/c3ccccc3)n[nH]2)o1 | 7 |
| COc1ccccc1-n1c(=S)[nH]c2c(sc(=S)n2-c2ccc(C)cc2C)c1=O | 25 |
| COC(=O)C1NN=C(C(=O)c2ccc(Br)cc2)C1c1cccc(Br)c1 (configuration not stated) | 10 |
| Cc1cccc(Oc2c([N+](=O)[O-])c(=O)n(C)c3ccccc23)c1 | 55 |
| CCOC(=O)Cc1csc(NC(=O)Nc2ccccc2)n1 | 13 |
| CC(C)(C)c1ccc(NC(=O)COC(=O)CCc2nc3ccccc3c(=O)[nH]2)cc1 | 11 |
